HT1080NT lethal: qHTS for induction of synthetic lethality in tumor cells producing 2HG: qHTS for the HT-1080-NT fibrosarcoma cell line; Potency, µM (doses to about 46.1 µM), without a hit: at the top dose activity, negative = less viability, hits mostly cytotoxic; 1.6% of 360,000 active; AID 686970, 2013; HT-1080-NT fibrosarcoma viability, CellTiter-Glo ATP luminescence, 48 h;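 also: NT is the 2HG producing partner of a matched IDH1 knockdown line; 0% = DMSO-treated cells and -100% = media-only wells without cells; nearly all actives have a fitted effect of over 55% in size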
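Read-out is CellTiter-Glo luminescence after 10 minutes at room temperature, following 48 hours' compound treatment of HT-1080-NT cells (750 cells/well, RPMI, 5% FBS, 37 degrees C).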
HT1080 IDH1KD tx: qHTS for induction of synthetic lethality in tumor cells producing 2HG: qHTS for the HT-1080-IDH1KD cell line; 2% of 360,000 active; Potency, µM (top dose mostly 46.1 µM), inactives show at the highest dose activity, negative = toxicity, hits mostly cytotoxic; HT-1080 IDH1 knockdown viability, ATP luminescence, 48 h; AID 686971, 2013;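 also: 0% = DMSO wells and -100% = cell-free medium wells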
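Luminescent ATP read-out (CellTiter-Glo, 10 min at room temperature) after 48 h compound exposure at 37 °C gave viability of IDH1-knockdown HT-1080 cells. Activity was normalised to DMSO and cell-free wells, then fitted as concentration-response curves.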
KB-3-1 tox: qHTS assay for MDR1-selective chemotherapeutics: Primary screen using the parental adenocarcinoma cell KB-3-1; KB-3-1 viability, CellTiter-Glo ATP luminescence, 72 h; 1.4% of 400,000 active; Potency, µM (top dose mostly 46.1 µM), most hits filed as cytotoxic; AID 1347075, 2019; also: % is scaled to controls: 0 for no effect and ±100 for the full control effect; nearly all actives have a fitted effect of over 60% in size
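72 h, 37 °C compound treatment of KB-3-1 parental cells; CellTiter-Glo added, 10 min, luminescence read. Data corrected against DMSO-only plates and normalized before curve fitting.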
KB-V1 MDR tox: qHTS assay for MDR1-selective chemotherapeutics: Primary screen using the drug-selected MDR subline cells KB-V1. Potency, µM (titrated, usually from 46.1 µM), actives largely listed as cytotoxic. KB-V1 MDR cells viability, CellTiter-Glo, 72 h. 3.4% of 400,000 active; also: % is scaled to controls: 0 for no effect and ±100 for the full control effect; nearly all actives have a fitted effect of over 60% in size
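Following 72 h at 37 degrees C with compound, KB-V1 cell viability was read by CellTiter-Glo luminescence, medium being phenol-red-free DMEM plus 10% FBS; concentration-response parameters came from normalized, curve-fitted qHTS data.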
TGFb SMAD3 inh: qHTS for Inhibitors of TGF-b. HepG2 CAGA-GFP TGF-b/SMAD3 reporter, GFP fluorescence, 18 h; TGF-beta stimulated, 500 pg/mL final. Potency, µM (titrated, usually from 46.1 µM), without a hit: at the top dose activity, negative = inhibition, actives largely listed as inhibitors. 1.2% of 410,000 active. AID 588855, 2011; also: % is scaled to controls: 0 for no effect and ±100 for the full control effect; nearly all actives have a fitted effect of over 65% in size
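HEPG2 CAGA-GFP, 1000 cells/well; 2 h settle, 37 C; cpd via pin tool; TGF-b 500 pg/mL final; 18 h, 37 C; GFP imaging ex488/em500-530; %Activity normalised to -TGF-b and +DMSO controls; CRC fit, curve class.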
HepG2 viability: qHTS for Inhibitors of TGF-b: Cytotox Counterscreen | Potency, µM (top dose mostly 46.1 µM), without a hit: top-dose activity change, negative = cytotoxicity, actives largely listed as cytotoxic | 0.76% of 410,000 active | HepG2 CAGA-GFP viability, ATP luminescence, 18 h | AID 588856, 2011
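CellTiter-Glo luminescence gave cytotoxicity after 18 hours at 37 degrees C. The cells were HepG2 CAGA-GFP in 1% FBS DMEM, stimulated with 500 pg/mL TGF-beta after compound addition. %Activity was normalised to no-cell wells (complete cell-killing) and DMSO (no toxicity), and curves were fitted and classified.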
* = called active by the depositor. A selection: hits, their analogues and other compounds. The true share with any hit is near 6.6%. Calls follow the shape of the dose curve; as a rule, active = well fitted curve in the direction sought with a large enough effect; inconclusive = small, poorly fitted or top-dose-only effect, or another doubt; inactive = no such curve, though single readings can be large; an effect the other way counts as inactive or inconclusive. Potency is read from the fitted curve at half-maximal effect.

For Cn1nc(C(F)(F)F)c(/C=N/OC(=O)c2ccccc2)c1SCc1ccccc1Cl the results were HT1080NT lethal inconclusive, HT1080 IDH1KD tx inconclusive, KB-3-1 tox inconclusive, KB-V1 MDR tox 12µM*, TGFb SMAD3 inh 0% and HepG2 viability -36%.
For O=c1c2ccccc2nc(/C=C/c2ccccc2)n1CCCO the results were HT1080NT lethal -10%, HT1080 IDH1KD tx -3%, KB-3-1 tox inactive, KB-V1 MDR tox inconclusive, TGFb SMAD3 inh -31% and HepG2 viability -2%.
For CC(=O)Nc1ccc(C)cc1-c1nc2ccccc2n(CC(=O)c2ccc(C)c(C)c2)c1=O the results were KB-3-1 tox inactive, KB-V1 MDR tox inactive, TGFb SMAD3 inh inconclusive and HepG2 viability 3%.
For c1ccc(C(Cc2nc(-c3ccncc3)no2)c2ccccc2)cc1 the results were HT1080NT lethal 1%, HT1080 IDH1KD tx -17%, KB-3-1 tox 12µM*, KB-V1 MDR tox inactive, TGFb SMAD3 inh 0% and HepG2 viability -24%.
Oc1ccc(Nc2nc(NCC3CCCO3)c3ccccc3n2)cc1 (centres undefined) was read as HT1080NT lethal 21µM*, HT1080 IDH1KD tx inconclusive, KB-3-1 tox inactive, KB-V1 MDR tox inactive, TGFb SMAD3 inh -3% and HepG2 viability -41%.
For O=C(N/N=C/c1ccccc1O)c1cccc(C(F)(F)F)c1 the results were HT1080NT lethal inconclusive, HT1080 IDH1KD tx 2.6µM*, KB-3-1 tox inconclusive, KB-V1 MDR tox inconclusive, TGFb SMAD3 inh inconclusive and HepG2 viability -52%.
CC(=O)Nc1ccc(C=NN=C2c3ccccc3-c3ccccc32)cc1 was read as HT1080NT lethal -25%, HT1080 IDH1KD tx inconclusive, KB-3-1 tox inactive, KB-V1 MDR tox 18µM*, TGFb SMAD3 inh inconclusive and HepG2 viability -17%.
COc1ccc(NC(=S)N/C(=N/S(=O)(=O)c2ccc(C)cc2)c2ccccc2)cc1 was read as HT1080NT lethal -7%, HT1080 IDH1KD tx -11%, KB-3-1 tox inactive, KB-V1 MDR tox inactive, TGFb SMAD3 inh 7% and HepG2 viability -25%.
Screening Cc1ccccc1OCC(=O)Nc1ccccc1OCc1cc(=O)n2ccccc2n1 returned TGFb SMAD3 inh 2% and HepG2 viability -2%.
Screening CC(C)CN(CC(C)C)C(=O)Cc1coc2ccc3ccccc3c12 returned HT1080NT lethal inconclusive, HT1080 IDH1KD tx -25%, KB-3-1 tox inconclusive, KB-V1 MDR tox 23µM*, TGFb SMAD3 inh inconclusive and HepG2 viability -23%.
For Cc1ccc(C)c(CN2C(=O)c3ccccc3S(=O)(=O)c3ccc(C(=O)N4CCN(c5ccccn5)CC4)cc32)c1 the results were HepG2 viability -23%.
For Cc1ccc(C)c(N2CCN(C(=O)CN3C(=O)COc4ccc(S(=O)(=O)N5CCOCC5)cc43)CC2)c1 the results were KB-3-1 tox inactive, KB-V1 MDR tox inactive, TGFb SMAD3 inh 4% and HepG2 viability -4%.
COc1cccc(CNc2nc(NC(C)C)nc3ccsc23)c1OC was read as HT1080NT lethal 15µM*, HT1080 IDH1KD tx -19%, KB-3-1 tox inactive, KB-V1 MDR tox inactive, TGFb SMAD3 inh inconclusive and HepG2 viability -47%.
CCOC(=O)N1CCN(C(=O)/C(=C/c2ccc(F)cc2)NC(=O)c2ccccc2)CC1 was read as HT1080NT lethal 9%, HT1080 IDH1KD tx 13%, TGFb SMAD3 inh 2% and HepG2 viability 2%.
Cc1ccccc1CSCCNC(=S)Nc1ccccc1 was read as HT1080NT lethal inconclusive, HT1080 IDH1KD tx inconclusive, KB-3-1 tox inconclusive, KB-V1 MDR tox inconclusive, TGFb SMAD3 inh -24% and HepG2 viability -22%.
`Cc1cccc2c1-c1sc(C(=O)NCCCN3CCN(c4cccc(Cl)c4)CC3)cc1CO2` gave KB-3-1 tox inconclusive, KB-V1 MDR tox inactive, TGFb SMAD3 inh 13µM* and HepG2 viability -86%.
Cc1cc(C)c2c(=O)cc(C(=O)Nc3sc4c(c3C#N)CCCC4)oc2c1 was read as KB-3-1 tox inactive, KB-V1 MDR tox inactive, TGFb SMAD3 inh -19% and HepG2 viability -2%.
CCOC(=O)c1cccc(NC(=O)c2cc3c(Cl)nc4ccc(C)cc4c3s2)c1 was read as KB-3-1 tox inactive, KB-V1 MDR tox inactive, TGFb SMAD3 inh 4% and HepG2 viability 0%.
`COc1ccccc1CN1C(=O)CN(C2CCCC2)C(=O)C1c1ccc(F)cc1` (centres undefined) gave HT1080NT lethal 6%, HT1080 IDH1KD tx -16%, KB-3-1 tox inactive, KB-V1 MDR tox 3.7µM*, TGFb SMAD3 inh 0% and HepG2 viability -14%.
`O=S1(=O)C=C(SCc2ccc(Cl)c(Cl)c2)Nc2ccccc21` gave HT1080NT lethal inconclusive, HT1080 IDH1KD tx inconclusive, KB-3-1 tox inconclusive, KB-V1 MDR tox 15µM*, TGFb SMAD3 inh inconclusive and HepG2 viability -2%.
COc1ccc2nc(SCC(=O)NC3CCCC3)c(C)cc2c1 was read as HT1080NT lethal inconclusive, HT1080 IDH1KD tx 5.8µM*, KB-3-1 tox 7.3µM*, KB-V1 MDR tox inconclusive, TGFb SMAD3 inh inconclusive and HepG2 viability 0%.
For COC(=O)c1ccc(Cl)cc1NC(=O)N1CCCn2nc(C)cc21 the results were KB-3-1 tox inactive, KB-V1 MDR tox inactive, TGFb SMAD3 inh inconclusive and HepG2 viability -2%.
`O=C(CCCN1C(=O)/C(=C/c2ccccc2)SC1=S)Nc1cccc(O)c1` gave HT1080NT lethal -27%, HT1080 IDH1KD tx -24%, KB-3-1 tox inconclusive, KB-V1 MDR tox inactive, TGFb SMAD3 inh 14µM* and HepG2 viability -67%.
